From PubChem BioAssay AID1530 (NMMLSC, 2009)
Hit rate of the full screen: of about 290,000 compounds, about 1,000 (0.34%) were called active. Cut-off read from the data, not from the text of the source: active = percent response above about 24% (passing the limit was not always enough); inactive = the rest. This excerpt belongs to a sample that is enriched for actives.

system: MEKK2 (MAP3K2) mutant PB1 domain binding to MEK5, human; test: MEK5 binding signal on mutant MEKK2 PB1, primary screen, biochemical, multiplex bead flow cytometry, Alexa488-MEK5 (AID 1530); details: at 10 µM, hits give high values

Row | SMILES | percent response
1 | CCCN(CCC)c1nc2c(C)cccn2c(=O)c1/C=C1/SC(=S)N(Cc2ccco2)C1=O | 147% (active)
2 | CCN1CCN(c2ccc(S(=O)(=O)N3CCCCC3)cc2NC(=O)Cc2c(Cl)cccc2Cl)CC1 | 24% (active)
3 | Nc1ccc2nn(-c3ccc(Cl)cc3)nc2c1 | -4% (inactive)
4 | COC(=O)Nc1ccc(S(=O)(=O)Nc2cc(OC)nc(OC)n2)cc1 | 7% (inactive)
5 | CCOc1ccc(NC(=O)NNC(=O)c2ccc(Cl)cc2Cl)cc1 | -5% (inactive)
6 | C=CCC1=C/C(=C\c2c(N)n3nc(CC(=O)N4CCOCC4)sc3nc2=O)C=C(OC)C1=O | -5% (inactive)
7 | O=c1[nH]c(N2CCOCC2)nc2ccccc12 | 5% (inactive)
8 | O=C(CSc1ccc(-c2ccc(Br)cc2)nn1)NCC1CCCO1 (stereo not given) | 6% (inactive)
9 | CN(C)CCCN(C(=O)c1ccc(S(=O)(=O)N2CCCCCC2)cc1)c1nc2ccc(Br)cc2s1 | 61% (active)
10 | Cc1ccc(NC(=S)N(CCN2CCCCC2)Cc2ccco2)cc1C | -3% (inactive)
11 | CCn1c(=N)n(CC(=O)c2cccc(OC)c2)c2ccccc21 | -9% (inactive)
12 | O=C(NCCc1ccc(Cl)cc1)C1CC(=O)N(C2CCCCC2)C1 (stereo not given) | -5% (inactive)
13 | COc1ccc(-c2nnc(NC(=O)CS(=O)(=O)c3ccc(Cl)cc3)o2)c(OC)c1 | 2% (inactive)
14 | COc1ccc(CCNC(=O)CSc2nnc3ccc(-c4ccncc4)nn23)cc1 | 146% (active)
15 | CCc1nnc(NC(=O)CSCc2cc(=O)n3cc(C)sc3n2)s1 | 4% (inactive)
16 | CC1Sc2ccc(S(=O)(=O)CCC(=O)NCc3ccccc3Cl)cc2NC1=O (stereo not given) | 11% (inactive)
17 | CCN1CCN(CCNC(=O)c2ccc3c(c2)NC(=O)/C(=C\c2ccc(OC)c(OC)c2)S3)CC1 | 17% (inactive)
18 | CCn1cc(CN2CCC(C(=O)Nc3cccc(-c4cccc(Cl)c4)c3)CC2)cn1 | 21% (inactive)
19 | CSc1ccc(/C=N/N2CCN(Cc3ccccc3Cl)CC2)cc1 | -5% (inactive)
20 | CC1CCN(C(=O)CCc2nnc3ccc(NCc4ccco4)nn23)CC1 | 0% (inactive)
21 | O=c1c2c3c(sc2n(CCN2CCCC2)c(=O)n1Cc1ccccc1)CCCCC3 | 1% (inactive)
22 | CN1CCN(c2nc(Nc3ccc(O)cc3)nc3ccccc23)CC1 | 2% (inactive)
23 | Cc1ccc([N+](=O)[O-])c(OCCCNCC(C)O)c1 (stereo not given) | 7% (inactive)
24 | COc1ccc(C2NC(=O)C(=O)/C2=C(\O)c2ccc(Cl)cc2)cc1OC (stereo not given) | 5% (inactive)

Row | SMILES | percent response
25 | O=C(Nc1cccc(-c2cccc(Cl)c2)c1)C1CCN(C2CCC2)CC1 | 14% (inactive)
26 | CC(=O)c1ccc(S(=O)(=O)N2CCC3(CC2)OCCO3)cc1 | -1% (inactive)
27 | Clc1ccc2nc(CSc3ccccc3)cn2c1 | 2% (inactive)
28 | Cc1ccc(NC(=O)COC(=O)C2C3CC4OC(=O)C2C4C3)cc1Cl (stereo not given) | 5% (inactive)
29 | CC1=C(C)CC(C(=O)NNC(=O)c2ccccc2O)C(C(=O)O)C1 (stereo not given) | 16% (inactive)
30 | CCN1CCN(CCNC(=O)c2ccc(/C=C3/Sc4ccccc4N(Cc4cccc(C)c4)C3=O)cc2)CC1 | 59% (active)
31 | CC(NS(=O)(=O)c1ccc(Br)cc1)C(=O)NCC1CCCO1 (stereo not given) | 4% (inactive)
32 | CC(C)OCCCNC(=O)C1CC(=O)N(C2CCCCCCC2)C1 (stereo not given) | 10% (inactive)
33 | COc1cccc2sc(N(CCCN(C)C)C(=O)C(c3ccccc3)c3ccccc3)nc12 | 22% (inactive)
34 | CCOc1ccc(C(=O)NCCCN2CCCC2=O)cc1 | 8% (inactive)
35 | O=C(NCCCN1CCCCCC1)c1ccc(N2CCCC2=O)cc1 | 31% (active)
36 | COc1ccc(CCN2C(=O)C(C)=C(C)C2=O)cc1OC | 1% (inactive)
37 | O=C(NC1CCN(S(=O)(=O)c2ccc(F)cc2)CC1)c1ccccc1 | 4% (inactive)
38 | O=C(CCN1C(=O)c2ccccc2C1=O)NCCN1CCOCC1 | -3% (inactive)
39 | O=C(NNS(=O)(=O)c1ccc([N+](=O)[O-])cc1)C1CCCCC1 | 7% (inactive)
40 | Cc1ccc(NC(=O)CCNS(=O)(=O)c2ccc3c(c2)oc(=O)n3C)cc1C | 3% (inactive)
41 | O=C(c1ccco1)N1CCN(Cc2cccc(C(F)(F)F)c2)CC1 | 5% (inactive)
42 | Cc1ccc2c(c1)C1CN(C)CCC1N2S(=O)(=O)c1ccc(Oc2ccc([N+](=O)[O-])cc2)cc1 (stereo not given) | 63% (active)
43 | Cc1ccc(NC(=O)COc2ccc(-n3ccnc3)cc2)cc1Cl | 27% (active)
44 | Cc1[nH]n(C(N)=S)c(=O)c1N=Nc1ccc(Cl)cc1Cl | 2% (inactive)
45 | CN(Cc1ccccc1)CC(O)COc1ccc(CNCc2cc3ccccc3s2)cc1 (stereo not given) | 33% (active)
46 | CCCCNC(=O)N1CCCC(N(C)CCc2ccc(OC)c(OC)c2)C1 (stereo not given) | 24% (active)
47 | COc1cc(NC(=O)CSc2nnc3ccc(-c4ccncc4)nn23)cc(OC)c1 | 0% (inactive)
48 | CC(C)CC(=O)c1c[nH]c(C(=O)NCc2ccccc2)c1 | 10% (inactive)

Row | SMILES | percent response
49 | COc1ccc(-n2nc(C(=O)NCC(=O)N3CCCCCC3)c3ccccc3c2=O)cc1Cl | 6% (inactive)
50 | COc1cccc(OCC(=O)Nc2ccccc2C(N)=O)c1 | 9% (inactive)
51 | COCCCNC(=S)N1CCN(c2nc(-c3cccc(OC)c3)cs2)CC1 | -4% (inactive)
52 | Cc1cc(=O)[nH]c(SCc2cc(Cl)ccc2OC(F)F)n1 | 1% (inactive)
53 | NC(N)=N/N=C/c1ccc(OCc2ccc(Cl)cc2Cl)cc1 | 52% (active)
54 | Cc1ccc(C(NC(=O)N2CCCC2)C(Cl)(Cl)Cl)cc1F (stereo not given) | -1% (inactive)
55 | C/C(=N\NC(=O)c1ccoc1C)c1ccccc1O | 3% (inactive)
56 | c1ccc(Nc2nc(N3CCOCC3)c3ccccc3n2)cc1 | 38% (active)
57 | Cc1c(CCOC(=O)c2cc([N+](=O)[O-])ccc2Cl)sc[n+]1CCCCS(=O)(=O)[O-] | -1% (inactive)
58 | CN(C)CCCN(C(=O)COc1ccccc1)c1nc2c(Cl)cccc2s1 | 87% (active)
59 | CC(=O)Nc1ccc(-c2nc3ccccc3o2)cc1 | 28% (active)
60 | CCOC(=O)c1cccc(NC(=O)c2ccc(F)cc2F)c1 | -1% (inactive)
61 | O=C(N/N=C/c1cccc(O)c1)c1cc2c(ccc3ccccc32)o1 | 0% (inactive)
62 | O=C(Nc1cccnc1)c1cc([N+](=O)[O-])ccc1Cl | 6% (inactive)
63 | Cc1ccc(NC(=S)N(CCCN2CCCC2)Cc2cccn2Cc2ccc(Cl)cc2)cc1 | 57% (active)
64 | CC(C)CC(=O)N1CCN(Cc2cccc(Cl)c2)CC1 | 9% (inactive)
65 | CCCCCCCCCCOC(=O)Cn1c(COc2ccc(C)cc2)[n+](C)c2ccccc21 | 91% (active)
66 | CCOC(=O)C1C(c2ccc(O)cc2)NC(=O)NC1(O)C(F)(F)F (stereo not given) | 20% (inactive)
67 | c1ccc2c(CSCc3nc4ccccc4[nH]3)cccc2c1 | 1% (inactive)
68 | O=C(NCCN1CCOCC1)c1ccc(/C=C2\Sc3ccccc3N(Cc3ccc(F)cc3)C2=O)cc1 | 19% (inactive)
69 | COC(=O)Cn1c(=NC(=O)CSCC(=O)Nc2cc(C)on2)sc2ccccc21 | 8% (inactive)
70 | COc1ccccc1CCNC(=O)CSc1nnc2ccc(-c3cccnc3)nn12 | 6% (inactive)
71 | CCOC(=O)C1Nc2ccc(C(F)(F)F)cc2C2C=CCC12 (stereo not given) | 0% (inactive)
72 | COc1ccc(S(=O)(=O)NCCc2cc3ccc(C)c(C)c3[nH]c2=O)cc1 | 1% (inactive)

Row | SMILES | percent response
73 | CCCNC(=O)c1ccc(Cl)c(Cl)c1 | -1% (inactive)
74 | COc1ccc(C=C(C#N)C#N)c(CSc2ccccn2)c1 | 11% (inactive)
75 | CCOc1ccc(N(CC)S(=O)(=O)c2cccc3nsnc23)cc1 | 2% (inactive)
76 | O=C(Cn1ncc2c3ccccc3n(Cc3ccccc3)c2c1=O)NCCCN1CCOCC1 | 4% (inactive)
77 | Cc1ccc(NC(=O)C/C(N)=N/O)cc1Cl | 1% (inactive)
78 | CCCCCCCCCCOC(=O)Cn1c(COc2cccc(OC)c2)[n+](C)c2ccccc21 | 81% (active)
79 | CN(C)CC(O)COc1ccc(C(C)(C)c2ccc(OCC(O)CN(C)C)cc2)cc1 (stereo not given) | 33% (active)
80 | COc1cccc(C2CC(c3cccs3)=NN2C(=O)CSC2=NCCS2)c1OC (stereo not given) | 5% (inactive)
81 | COc1ccc(CC(=O)Nc2cc(S(=O)(=O)N3CCCCC3)ccc2N2CCN(C)CC2)cc1 | -1% (inactive)
82 | COCCNC(=O)/C(C#N)=C/c1cccc(OCc2ccccc2)c1 | 2% (inactive)
83 | N=C(N)SCc1cccc2ccccc12 | 91% (active)
84 | Fc1ccc(-c2ccc(CNCc3ccccn3)o2)cc1Cl | 25% (active)
85 | Cc1ccc2c(c1)C1CN(C)CCC1N2C(=S)Nc1ccc(OC(F)F)cc1 (stereo not given) | 5% (inactive)
86 | Nc1nc(Nc2ccccc2)nc(NCCO)c1[N+](=O)[O-] | -1% (inactive)
87 | O=S(=O)(NC1CCCCC1N1CCC(O)CC1)c1ccc(Cl)cc1 (stereo not given) | 2% (inactive)
88 | O=S(=O)(Oc1ccccc1C(=S)N1CCOCC1)c1ccc(Cl)cc1 | 7% (inactive)
89 | Cc1c(CCO)sc[n+]1CC(=O)OC12CC3CC(CC(C3)C1)C2 | 0% (inactive)
90 | Cn1c(=NC(=O)CSCC(=O)N2CCCCC2)sc2ccccc21 | 28% (active)
91 | CN(C)CCCNC(=S)NCc1ccc(Cl)cc1 | 13% (inactive)
92 | COc1cc(C2/C(=C(\O)c3ccc4c(c3)CC(C)O4)C(=O)C(=O)N2c2nnc(C)s2)cc(OC)c1OC (stereo not given) | 1% (inactive)
93 | CNC(C)C#Cc1ccc2sc3cc(OC)c(OC)cc3c(=O)c2c1 (stereo not given) | 13% (inactive)
94 | Cc1ccc(S(=O)(=O)NC(=O)N2CCCN(Cc3ccc(F)cc3)CC2)cc1 | -4% (inactive)
95 | Cc1ccc2c(c1)C1CN(C)CCC1N2C(=O)c1ccccc1NS(=O)(=O)c1ccc(F)cc1C (stereo not given) | -2% (inactive)
